Measured values reported in PubChem BioAssay.
Several values for one entry are separate records, joined by “and”; a condition that tells them apart may be missing. Identical values can stand only once. Activity calls are given as the source filed them. Cut-off read from the data, not from the text of the source: active = inhibition above about 80%; inactive = the rest.

Assay: LFS_MB_P medulloblastoma growth inhibition, cell-based, chromothripsis tumors, cisplatin or BGB combos (AID 1671449);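 note: cells exposed for 96 hours; 0% = vehicle DMSO and 100% = killing by high DMSO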
Details: LFS_MB_P medulloblastoma cells, at 0.5 µM, stronger effect = higher value
For C[C@H]1COc2c(C3(N)CC3)c(F)cc3c(=O)c(C(=O)O)cn1c23, the inhibition was -4.46% (inactive).
For CCN1CCN(c2cc3c(cc2F)c(=O)c(C(=O)O)cn3C2CC2)CC1, the inhibition was -14.6% (inactive).
With O=C(O)P(=O)(O)O the inhibition was -17.5% (inactive).
In the case of CC1CCc2cc(F)cc3c(=O)c(C(=O)O)cn1c23 (stereo unspecified), the inhibition is reported as 39.2% (inactive) and -31.9% (inactive).
In the case of CN(C)/N=N/c1nc[nH]c1C(N)=O, the inhibition is reported as -23.9% (inactive) and -10.4% (inactive).
For Nc1nc2c(ncn2CCC(CO)CO)c(=O)[nH]1, the inhibition was -31.4% (inactive) and 10.2% (inactive).

Same assay, conditions: LFS_MB_P medulloblastoma cells, measured here: combination with BGB IC20, at 0.005 µM
Work on C[C@H]1COc2c(C3(N)CC3)c(F)cc3c(=O)c(C(=O)O)cn1c23 yielded an inhibition of -13%.
For CCN1CCN(c2cc3c(cc2F)c(=O)c(C(=O)O)cn3C2CC2)CC1, the inhibition was -15.1%.
O=C(O)P(=O)(O)O showed an inhibition of -17.5%.
With CC1CCc2cc(F)cc3c(=O)c(C(=O)O)cn1c23 (stereo unspecified) the inhibition was -29.5% and 27.9%.
For CN(C)/N=N/c1nc[nH]c1C(N)=O, the inhibition was 22.6% and -26.8%.
With Nc1nc2c(ncn2CCC(CO)CO)c(=O)[nH]1 the inhibition was 18% and -5.86%.

Same assay, conditions: LFS_MB_P medulloblastoma cells, measured here: combination with BGB IC40, at 0.005 µM
With C[C@H]1COc2c(C3(N)CC3)c(F)cc3c(=O)c(C(=O)O)cn1c23 the inhibition was -17.8%.
CCN1CCN(c2cc3c(cc2F)c(=O)c(C(=O)O)cn3C2CC2)CC1 showed an inhibition of -16%.
O=C(O)P(=O)(O)O gave an inhibition of -19.7%.
With CC1CCc2cc(F)cc3c(=O)c(C(=O)O)cn1c23 (stereo unspecified) the inhibition was -17.3% and 13.7%.
In the case of CN(C)/N=N/c1nc[nH]c1C(N)=O, the inhibition is reported as -4.64% and -12.1%.
In the case of Nc1nc2c(ncn2CCC(CO)CO)c(=O)[nH]1, the inhibition is reported as -15.5% and -23.1%.

Same assay, conditions: LFS_MB_P medulloblastoma cells, measured here: combination with BGB IC40, at 0.05 µM
C[C@H]1COc2c(C3(N)CC3)c(F)cc3c(=O)c(C(=O)O)cn1c23 gave an inhibition of -33.8%.
In the case of CCN1CCN(c2cc3c(cc2F)c(=O)c(C(=O)O)cn3C2CC2)CC1, the inhibition is reported as -15.4%.
Work on O=C(O)P(=O)(O)O yielded an inhibition of -16.3%.
In the case of CC1CCc2cc(F)cc3c(=O)c(C(=O)O)cn1c23 (stereo unspecified), the inhibition is reported as -16.4% and 38.8%.
With CN(C)/N=N/c1nc[nH]c1C(N)=O the inhibition was 6.08% and -27.5%.
For Nc1nc2c(ncn2CCC(CO)CO)c(=O)[nH]1, the inhibition was -8% and -22.9%.

Same assay, conditions: LFS_MB_P medulloblastoma cells, measured here: combination with cisplatin, at 0.5 µM, stronger effect = higher value
C[C@H]1COc2c(C3(N)CC3)c(F)cc3c(=O)c(C(=O)O)cn1c23 showed an inhibition of -7.85%.
Work on CCN1CCN(c2cc3c(cc2F)c(=O)c(C(=O)O)cn3C2CC2)CC1 yielded an inhibition of -35.9%.
O=C(O)P(=O)(O)O gave an inhibition of -28.3%.
In the case of CC1CCc2cc(F)cc3c(=O)c(C(=O)O)cn1c23 (stereo unspecified), the inhibition is reported as 98.2% and -27%.
With CN(C)/N=N/c1nc[nH]c1C(N)=O the inhibition was -35.1% and -31.1%.
In the case of Nc1nc2c(ncn2CCC(CO)CO)c(=O)[nH]1, the inhibition is reported as -43% and 6.39%.

Same assay, conditions: LFS_MB_P medulloblastoma cells, measured here: combination with cisplatin, at 5 µM, stronger effect = higher value
Work on C[C@H]1COc2c(C3(N)CC3)c(F)cc3c(=O)c(C(=O)O)cn1c23 yielded an inhibition of -33.3%.
In the case of CCN1CCN(c2cc3c(cc2F)c(=O)c(C(=O)O)cn3C2CC2)CC1, the inhibition is reported as -7.57%.
O=C(O)P(=O)(O)O gave an inhibition of -12.6%.
For CC1CCc2cc(F)cc3c(=O)c(C(=O)O)cn1c23 (stereo unspecified), the inhibition was -36.8% and -23.2%.
With CN(C)/N=N/c1nc[nH]c1C(N)=O the inhibition was -14.4% and -39%.
With Nc1nc2c(ncn2CCC(CO)CO)c(=O)[nH]1 the inhibition was -0.859% and -46.3%.

Assay: HDN33 neuroblastoma growth inhibition, cell-based, chromothripsis tumors, cisplatin or BGB combos (AID 1671450);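 note: cells exposed to compound for four days; 0% = vehicle DMSO and 100% = cell killing by high DMSO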
Details: HDN33 neuroblastoma cells, BGB combo, at 5 µM, stronger effect = higher value
With C[C@H]1COc2c(C3(N)CC3)c(F)cc3c(=O)c(C(=O)O)cn1c23 the inhibition was -18.1%.
With CCN1CCN(c2cc3c(cc2F)c(=O)c(C(=O)O)cn3C2CC2)CC1 the inhibition was -5.32%.
With O=C(O)P(=O)(O)O the inhibition was -58%.
In the case of CC1CCc2cc(F)cc3c(=O)c(C(=O)O)cn1c23 (stereo unspecified), the inhibition is reported as -3.97% and 10%.
In the case of CN(C)/N=N/c1nc[nH]c1C(N)=O, the inhibition is reported as 18.6% and -37%.
For Nc1nc2c(ncn2CCC(CO)CO)c(=O)[nH]1, the inhibition was -37% and 3.74%.

Same assay, conditions: HDN33 neuroblastoma cells, at 0.5 µM, stronger effect = higher value
With C[C@H]1COc2c(C3(N)CC3)c(F)cc3c(=O)c(C(=O)O)cn1c23 the inhibition was -10.4% (inactive).
For CCN1CCN(c2cc3c(cc2F)c(=O)c(C(=O)O)cn3C2CC2)CC1, the inhibition was -11.2% (inactive).
For O=C(O)P(=O)(O)O, the inhibition was -36.9% (inactive).
With CC1CCc2cc(F)cc3c(=O)c(C(=O)O)cn1c23 (stereo unspecified) the inhibition was 3.55% (inactive) and 8.84% (inactive).
With CN(C)/N=N/c1nc[nH]c1C(N)=O the inhibition was 0.39% (inactive) and -45.8% (inactive).
With Nc1nc2c(ncn2CCC(CO)CO)c(=O)[nH]1 the inhibition was -21.5% (inactive) and -13.7% (inactive).

Same assay, conditions: HDN33 neuroblastoma cells, cisplatin combo, at 5 µM, stronger effect = higher value
C[C@H]1COc2c(C3(N)CC3)c(F)cc3c(=O)c(C(=O)O)cn1c23 showed an inhibition of -7.06%.
Work on CCN1CCN(c2cc3c(cc2F)c(=O)c(C(=O)O)cn3C2CC2)CC1 yielded an inhibition of 14%.
Molecule O=C(O)P(=O)(O)O has an inhibition of -60.9%.
In the case of CC1CCc2cc(F)cc3c(=O)c(C(=O)O)cn1c23 (stereo unspecified), the inhibition is reported as 2.48% and 8.76%.
With CN(C)/N=N/c1nc[nH]c1C(N)=O the inhibition was 25.6% and -37.1%.
In the case of Nc1nc2c(ncn2CCC(CO)CO)c(=O)[nH]1, the inhibition is reported as -35.4% and 5.76%.

Same assay, conditions: HDN33 neuroblastoma cells, measured here: with BGB IC20 combination, at 0.5 µM, stronger effect = higher value
C[C@H]1COc2c(C3(N)CC3)c(F)cc3c(=O)c(C(=O)O)cn1c23 gave an inhibition of -22.3%.
With CCN1CCN(c2cc3c(cc2F)c(=O)c(C(=O)O)cn3C2CC2)CC1 the inhibition was -32.1%.
Molecule O=C(O)P(=O)(O)O has an inhibition of -38.1%.
In the case of CC1CCc2cc(F)cc3c(=O)c(C(=O)O)cn1c23 (stereo unspecified), the inhibition is reported as 18.5% and 19.1%.
For CN(C)/N=N/c1nc[nH]c1C(N)=O, the inhibition was -1.18% and -51%.
For Nc1nc2c(ncn2CCC(CO)CO)c(=O)[nH]1, the inhibition was -20.3% and -5.75%.

Same assay, conditions: HDN33 neuroblastoma cells, measured here: with cisplatin IC20 combination, at 0.5 µM, stronger effect = higher value
With C[C@H]1COc2c(C3(N)CC3)c(F)cc3c(=O)c(C(=O)O)cn1c23 the inhibition was -3.47%.
In the case of CCN1CCN(c2cc3c(cc2F)c(=O)c(C(=O)O)cn3C2CC2)CC1, the inhibition is reported as 1.88%.
With O=C(O)P(=O)(O)O the inhibition was -23.4%.
With CC1CCc2cc(F)cc3c(=O)c(C(=O)O)cn1c23 (stereo unspecified) the inhibition was -0.119% and -5.91%.
In the case of CN(C)/N=N/c1nc[nH]c1C(N)=O, the inhibition is reported as -5.95% and -47.5%.
For Nc1nc2c(ncn2CCC(CO)CO)c(=O)[nH]1, the inhibition was -28.1% and -7.91%.
